Data reported in PubChem BioAssay (NCI).
Where “and” joins values, the source holds several entries; their conditions need not be identical. Equal values may be shown once. About 83,000 compounds went through this panel and 20% of them were active in at least one assay; those are over-represented in the sample as a whole.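 96-well plates, one dose, 48 hours. Percent growth reported; active if below 10.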 Calls of active or inactive are those of the source.

Tested on: MDA-MB-468 breast
Assay: NCI-60 one-dose screen, 48 h (100 = growth as untreated, 0 = no growth, -100 = all killed)
Conditions: 10 µM unless noted

SMILES	growth
CCOC(=O)c1ccc(N(C=O)CCC(=O)CCl)cc1	40.3% (inactive)
C[C@@H]1CC[C@@H]2[C@@H]1[C@H](OC(=O)c1ccc3ccccc3c1)[C@]1(C3CCCCC3)C[C@@H](OC(=O)CO)[C@@]2(C)O1	63.6% (inactive)
O=c1c2c(c3ccccc3n1-c1ccccc1)NC(=S)NC2c1ccc(Cl)cc1 (stereo not drawn)	115% (inactive)
Cc1cc(O)c2c(c1)C(=O)C(c1c(C)cc3c(c1O)C(=O)C=CC3=O)=CC2=O	53.2% (inactive)
C/C(=N\NC(=O)c1ccccc1N)c1ccccc1O	15.5% (inactive)
Cc1cc(Cl)nc(NCc2cc(Nc3ccnc4cc(Cl)ccc34)ccc2F)n1	11.4% (inactive)
COc1cc(OC)cc(N2CCN(C(=O)Nc3nc4cc(F)ccc4nc3OC)CC2)c1	-5.78% (active)
CCC(C)N(c1ccc(Cl)cc1)c1nc(-c2ccc(Br)cc2)cs1 (stereo not drawn)	95.7% (inactive)
CN(CCc1ccccc1)C(=S)N(C(=O)c1ccc([N+](=O)[O-])cc1)c1ccc(Cl)cc1	37.4% (inactive)
COc1cc(-c2nnc(-c3nc(-c4cc(OC)c(OC)c(OC)c4)n4ccccc34)o2)ccc1N	97.7% (inactive)
O=C(Nc1cccc(-n2ccc3c(NC(=O)c4ccccc4)nccc32)c1)c1ccc(Cl)c(C(F)(F)F)c1	-86.9% (active) and 85.1% (inactive)
N#C/C(=C\c1ccc(-c2ccc(F)cc2)o1)c1nc(-c2ccco2)cs1	-47.2% (active)
NC(=O)CCCN1C/C(=C\c2ccccc2)C(=O)c2ccccc21	90.8% (inactive)
